# Only some compounds are listed: those with a hit (about 3.5% of all), similar ones and a draw of the others.
# TEAD-YAP inh: TEAD-YAP interaction inhibition. HEK-TIYL cells, TEAD-Gal4/YAP UAS-luciferase luminescence. inhibition, % at 9.12 µM. actives 1.4% (n = 640,000); in the data active = inhibition above about 32%;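 also: 0% = median of test compound wells and 100% = reference inhibitor wells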
# FBW7 act: activators of human E3 ligase FBW7; AlphaScreen FBW7–phospho-cyclin E peptide binding, activator screen; normalized activity (activation), % at 26.1 µM; actives 0.13% (n = 650,000); AID 1259310; in the data active = normalized activity above about 1.9%;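 also: purified mutant Fbw7 with reduced substrate affinity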
# Target sequence (Q969H0 whole entry, looked up): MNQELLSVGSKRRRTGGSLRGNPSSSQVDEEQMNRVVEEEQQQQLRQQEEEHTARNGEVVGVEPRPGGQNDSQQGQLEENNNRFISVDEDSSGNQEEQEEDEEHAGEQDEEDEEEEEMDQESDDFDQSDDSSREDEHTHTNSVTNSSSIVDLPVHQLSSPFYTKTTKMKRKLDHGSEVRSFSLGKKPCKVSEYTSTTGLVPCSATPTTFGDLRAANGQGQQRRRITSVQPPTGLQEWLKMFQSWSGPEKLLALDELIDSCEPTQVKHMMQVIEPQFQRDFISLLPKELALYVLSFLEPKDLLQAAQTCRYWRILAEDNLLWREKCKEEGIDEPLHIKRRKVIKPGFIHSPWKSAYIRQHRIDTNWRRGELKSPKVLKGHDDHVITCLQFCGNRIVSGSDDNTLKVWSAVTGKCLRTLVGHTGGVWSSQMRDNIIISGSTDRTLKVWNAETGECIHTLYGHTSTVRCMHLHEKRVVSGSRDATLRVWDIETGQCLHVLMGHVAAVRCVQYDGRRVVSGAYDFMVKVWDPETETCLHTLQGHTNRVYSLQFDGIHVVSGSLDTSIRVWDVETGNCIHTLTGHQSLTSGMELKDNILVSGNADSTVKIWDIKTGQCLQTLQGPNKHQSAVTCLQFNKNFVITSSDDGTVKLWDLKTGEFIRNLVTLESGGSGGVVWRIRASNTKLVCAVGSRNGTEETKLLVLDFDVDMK
# GPR151 ag: activators of human GPR151; PathHunter beta-arrestin GPR151 cells, luminescence; AID 1508602; Q8TDV0; actives 1% (n = 650,000); activation, % at 11.2 µM; in the data active = activation above about 4.9%;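 also: 0% = median of compound wells and 100% = cells with positive control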
# MITF inh: human MITF inhibition, primary screen; actives 0.91% (n = 650,000); O75030; AlphaScreen MITF homodimerization, bead proximity signal; inhibition, % at 2.6 µM; in the data active = inhibition above about 50%;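 also: 0% = vehicle wells with protein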
# Numbers without * were called inactive.
SMILES,TEAD-YAP inh,FBW7 act,GPR151 ag,MITF inh
CN1C(=O)c2ccc(C(=O)Nc3ccc(CC(=O)O)cc3)cc2C1=O,2,0,-1,2
COc1ccc(/C=N/NC(=O)c2ccccc2)cc1Cl,-60,0,-1,-6
CCOc1cc(C(Nc2ccccn2)c2ccc3cccnc3c2O)ccc1OC (stereo unspecified),89*,0,1,31
CCC(C)NC(=O)c1sc2ncnc(N3CCN(c4ccccc4F)CC3)c2c1C (stereo unspecified),-5,0,0,7
Cc1cc(N2CCCCC2)nc(NCCNC(=O)/C=C/c2ccccc2)n1,38*,0,-2,-1
O=C(CS(=O)(=O)c1cccc2nsnc12)Nc1cccc(Cl)c1,4,0,0,5
N=C1C(c2nc3ccccc3s2)=C(O)CN1/N=C/c1ccc(O)c(O)c1O,-11,0,-1,56*
O=C(CSCC(=O)Nc1ccccn1)Nc1ccc2ccccc2c1,-15,0,-1,0
Cc1sc2ncnc(NCCc3ccc(S(N)(=O)=O)cc3)c2c1C,37*,0,1,-1
O=C1CC(c2ccccc2)CC(O)=C1C=NCc1ccc2c(c1)OCO2 (stereo unspecified),38*,0,0,-7
CCCCCCC(C(=O)OC)c1ccnc2nc(N)nn12 (stereo unspecified),6,0,-1,8
COCCC(=O)N1CCCC(N2CCN(c3ccccc3)CC2)C1 (stereo unspecified),2,1,-1,19
CCS(=O)(=O)N1CCN(Cc2ccc(OC)c(OC)c2)CC1,1,0,0,50
O=C(Nc1ccc(N2CCOCC2)cc1)C1CCN(c2ccc(Nc3ccc4ncccc4c3)nn2)CC1,40*,0,3,37
CN(C)CCNc1ccnc2c(-c3ccccc3F)cnn12,63*,0,-2,-3
CCOc1ccc(CC(=O)N(c2ccc(OC)cc2)C2C=CS(=O)(=O)C2)cc1 (stereo unspecified),8,0,0,1
CCOc1ccc(C(=O)Nc2cccc(C)n2)cc1,43*,0,-9,9
COc1cc(C(=S)N2CCN(C)CC2)cc(OC)c1OC,6,0,1,0
CCOc1ccc2[nH]c(=O)c(CN(Cc3cccs3)C(=O)CC)cc2c1,33*,0,1,10
C=CCSc1nnc2c(n1)OC(c1ccccc1OCCCC)Nc1ccccc1-2 (stereo unspecified),-26,0,2,4
O=C(NCc1ccccc1)c1ccc(CSCc2c(F)cccc2Cl)o1,5,0,0,-3
CC(Oc1ccccc1)C(=O)Nc1ccccc1Br (stereo unspecified),-6,0,0,-13
Cc1cccc(N2C(=O)NC(=O)/C(=C\c3ccoc3)C2=O)c1,-4,0,-1,58*
COc1cc(Nc2ccnc(Nc3ccc(-n4ccnc4)cc3)n2)cc(OC)c1OC,51*,0,3,9
COc1cc(NC(=O)c2ccc(N3CC4CC(C3)c3cccc(=O)n3C4)c(NC(=O)c3cccnc3)c2)cc(OC)c1OC (stereo unspecified),-3,0,0,-6
SMILES,TEAD-YAP inh,FBW7 act,GPR151 ag,MITF inh
CCN1CCN(C(=O)C2CCN(Cc3cc(Br)c(O)c(OC)c3)CC2)CC1,2,0,-1,45
CCOc1ccc(C2C(C(C)=O)=C(O)C(=O)N2CC#N)cc1 (stereo unspecified),0,0,-1,6
CC1CN(C(=O)Cn2c(C(F)(F)F)nc3ccccc32)CC(C)O1 (stereo unspecified),4,0,3,1
CC(=O)N(C1=C(NCCO)C(=O)c2ccccc2C1=O)c1cccc(Br)c1,86*,0,-4,0
COC(=O)c1ccc(OCCCNC(=O)OC(C)(C)C)cc1O,-17,0,-1,-9
c1ccc(COc2ccc(CN3CCOCC3)cc2)cc1,71*,0,-4,-14
Cc1nc(SCC(=O)Nc2cc(C(N)=O)cc(C(N)=O)c2)c2c(C)c(C)sc2n1,-4,16*,0,-5
O=C1NC(CC(=O)N2CCCC(n3nc(-c4cccs4)ccc3=O)C2)c2ccccc21 (stereo unspecified),5,0,0,-3
CCOc1cc(/C=N/N=C2\NC(=O)C(CC(=O)O)S2)ccc1OCc1ccc(F)cc1 (stereo unspecified),8,0,-1,13
Cc1ccc(C(=O)Nc2ccc(N3CCC(NCCOc4cccnc4)CC3)cc2)c(C)c1,-5,0,-1,6
CCn1cccc/c1=N\c1cccc[n+]1CC,50*,0,2,1
O=C1/C(=C/c2ccc3c(c2)OCO3)COc2ccccc21,-13,0,2,14
CC1CCCN(c2ncnc3c2cnn3-c2ccccc2)C1 (stereo unspecified),84*,0,-1,-8
COc1ccccc1Nc1c2c(nc3ccccc13)CCC2,54*,-1,0,4
Oc1ccc(Nc2nc3nonc3nc2Nc2cccc(Br)c2)cc1,45*,0,4,12
CCNC(=O)N1CCN(CCS(=O)(=O)c2ccccc2)CC1C(=O)N1CCCC1 (stereo unspecified),-9,0,1,-13
COC(=O)c1cc(CNC(=O)C2(N3CCCC3)CCCC2)cc(NC(=O)c2ccoc2)c1,8,0,0,-6
CN1CCN(C(=O)c2ccc(-c3nc(C(=O)NCCO)cs3)cc2)CC1,4,0,0,-3
CNC(=O)c1ccccc1Nc1cc(Nc2ccc(-c3cncnc3)cc2OC)ncc1C(F)(F)F,13,2,0,36
CNC(=O)c1ccccc1Nc1ccnc(Nc2ccccn2)c1,76*,-1,0,5
Nc1nc2n(n1)C(c1cccc(Cl)c1)CC(c1ccc(Cl)cc1)N2 (stereo unspecified),3,0,0,-4
O=C(OCCN1CCOCC1)c1ccc(O)c(O)c1,4,0,1,17
COc1ccc(Cc2nnc(NC(=O)C(C)C)s2)cc1OC,9,1,1,7
COc1ccc(C)cc1NC(=O)N1CCC(CO)(CC2CCCCO2)CC1 (stereo unspecified),4,0,0,6
O=c1[nH]c(-c2cc(O)c(O)c(O)c2)nc2sc3c(c12)CCCC3,60*,0,0,-1
SMILES,TEAD-YAP inh,FBW7 act,GPR151 ag,MITF inh
COc1cc(C(=O)COC(=O)c2ccc(Cl)cc2N)cc(OC)c1OC,53*,0,0,1
COC(=O)c1c(-c2ccccc2Cl)csc1NC(=O)/C=C/C(=O)O,42*,0,0,5
Cc1ccccc1OCC(=O)Nc1ccc2oc(-c3cccnc3)nc2c1,0,0,0,16
CCn1c2ccccc2c2cc(CN3CCCN(C)CC3)ccc21,-7,0,0,40
COc1cccc(NC(=O)CSc2nc3cc4c(cc3cc2C#N)OCCO4)c1,45*,0,0,-3
COc1ccc(-n2nc3nc[nH]c(=O)c3n2)cc1,46*,0,-5,6

# High-throughput results from PubChem.
